# PubChem BioAssay (NCATS)
# Results filed as inconclusive are left out. A number with no mark means an inactive call. The source made the active and inactive calls. Calls follow the shape of the full dose curve.
# Target: Atrial natriuretic peptide receptor 1 (Homo sapiens) (UniProt P16066)
# Assay: Natriuretic polypeptide receptor (hNpr1) antagonism - Pilot CMLD screen (AID 1347052)
# Settings: HEK293 hNpr1 GloSensor cGMP luminescence, ANP-stimulated; series mostly up to 9.22 µM; activity change, negative = inhibition: at the top concentration
# Method: In order to identify small molecular compounds that inhibit the hNpr1 receptor we developed a high-throughput assay to measure inhibition of the guanylate cyclase activity of the receptor. cGMP production was measured using a circular permutated Firefly luciferase (FLuc) enzyme functionally linked to the cGMP binding domain of human phosphodiesterase 5 (GloSensor technology pGS-40F, (Fan, F. et al. 2008). The cGMP-sensor was expressed in human embryonic kidney 293 (HEK-293) cells and FLuc activity was measured after stimulation with hNrp agonist peptide. hNrp agonists activates the receptor's associated guanylyl cyclase (GC) domain producing cGMP which then binds to the GloSensor resulting in FLuc activation, the enzymatic activity of which can be measured as bioluminescence with addition of luciferin substrate.
# This assay was initially piloted by testing with a small library of specialty compounds.
# PROTOCOL TABLES (as described by Inglese J, Shamu CE and Guy RK. 2007)
# SEQUENCE No. (e.g., 1, 2, 3, etc.); […] (e.g., Cells, Incubation, Reagent, etc.); VALUE and DESCRIPTION.
# 1. Cells. Seed 1500 HEK293 cGMP-sensor cells expressing hNpr1 per well in 4uL into Greiner 1536-well white/solid bottom high base, tissue culture-treated plates.
# 2. Incubation. Incubate plated cells at 37C in 5% CO2, 95% RH overnight.
# 3. Reagent. Add 1uL per well GloSensor reagent from Promega (2% final concentration) or CO2 independent media vehicle control to respective columns of Greiner 1536-well plates.
# 4. Incubation. Incubate plated cells at room temperature for 2 h, protect from light.
# 5. Compounds. Library compounds and A-71915 control added at 23 nL per well, transferred by Pin Tool.
# 6. Incubation. Incubate plated cells for 30 min. at room temperature, protect from light.
# 7. Detector. GloSensor baseline pre-read luminescence measured using CCD-based camera (Viewlux).
# 8. Compound. Add 1uL of hNppA peptide to 0.1 nM final concentration to stimulate hNpr1 or CO2 independent media as vehicle control.
# 9. Incubation. Incubate treated cells at room temperature for 20 min., protect from light.
# 10. Detector. GloSensor post-hNppA luminescence measured using CCD-based camera (Viewlux).
# NOTES (numbers refer to Sequence numbers above)
# 1. HEK293 cells expressing hNpr1 and GIP/pGS-40F grown to 85-95% confluence (48-72 h) in T175 culture flasks (CO2 independent media supplemented with 10% FBS, 1% Pen/Strep antibiotics and 1 ug/mL puromycin). Trypsinize and harvest cells from T175 culture flasks and filter through 40 um cell strainer. Cells counted with Invitrogen Countess (30,000,000 - 50,000,000 cells/flask). Cells diluted to a final concentration of 375 cells/uL in CO2 independent media and a Millipore multidrop used to dispense 1500 cells per well (4uL/well) into 13 1536-well Greiner White/Solid bottom, high base tissue-culture treated (TC) plates and one Aurora 1536-well Black/Clear bottom, low base, TC plate (for visual inspection of cell health throughout the duration of the assay).
# 2. Cells incubated overnight at ambient temperature, 24 h. at 37C in 95% RH incubator protected from light, covered with metal lid with gas-exchange holes.
# 3. Prepare GloSensor Reagent (Promega): Reconstitute GloSensor luciferase substrate by adding 8.2mL Hepes buffer to 250mg substrate, mix well, protect from light and stored at -80C. Prepare a fresh 12% GloSensor solution in CO2 independent supplemented plating media (see above). Mix well and store at ambient temperature, protected from light. 1uL 12% GloSensor Luciferase Reagent added (2% final concentration) to respective columns of 13 x 1536-well Greiner plate with BioRaptr, 1uL CO2 independent plating media added to respective columns as vehicle control with BioRaptr.
# 4. Cells incubated for 2 h. at ambient temperature, protected from light with metal lid with gas-exchange holes.
# 5. A-71915 stock solution prepared (10 mM in DMSO). […]
# % is scaled to controls: 0 for no effect and ±100 for the full control effect; potency is read from the fitted curve at half-maximal effect.
# Sequence of Atrial natriuretic peptide receptor 1 (Homo sapiens) (P16066 whole entry, looked up): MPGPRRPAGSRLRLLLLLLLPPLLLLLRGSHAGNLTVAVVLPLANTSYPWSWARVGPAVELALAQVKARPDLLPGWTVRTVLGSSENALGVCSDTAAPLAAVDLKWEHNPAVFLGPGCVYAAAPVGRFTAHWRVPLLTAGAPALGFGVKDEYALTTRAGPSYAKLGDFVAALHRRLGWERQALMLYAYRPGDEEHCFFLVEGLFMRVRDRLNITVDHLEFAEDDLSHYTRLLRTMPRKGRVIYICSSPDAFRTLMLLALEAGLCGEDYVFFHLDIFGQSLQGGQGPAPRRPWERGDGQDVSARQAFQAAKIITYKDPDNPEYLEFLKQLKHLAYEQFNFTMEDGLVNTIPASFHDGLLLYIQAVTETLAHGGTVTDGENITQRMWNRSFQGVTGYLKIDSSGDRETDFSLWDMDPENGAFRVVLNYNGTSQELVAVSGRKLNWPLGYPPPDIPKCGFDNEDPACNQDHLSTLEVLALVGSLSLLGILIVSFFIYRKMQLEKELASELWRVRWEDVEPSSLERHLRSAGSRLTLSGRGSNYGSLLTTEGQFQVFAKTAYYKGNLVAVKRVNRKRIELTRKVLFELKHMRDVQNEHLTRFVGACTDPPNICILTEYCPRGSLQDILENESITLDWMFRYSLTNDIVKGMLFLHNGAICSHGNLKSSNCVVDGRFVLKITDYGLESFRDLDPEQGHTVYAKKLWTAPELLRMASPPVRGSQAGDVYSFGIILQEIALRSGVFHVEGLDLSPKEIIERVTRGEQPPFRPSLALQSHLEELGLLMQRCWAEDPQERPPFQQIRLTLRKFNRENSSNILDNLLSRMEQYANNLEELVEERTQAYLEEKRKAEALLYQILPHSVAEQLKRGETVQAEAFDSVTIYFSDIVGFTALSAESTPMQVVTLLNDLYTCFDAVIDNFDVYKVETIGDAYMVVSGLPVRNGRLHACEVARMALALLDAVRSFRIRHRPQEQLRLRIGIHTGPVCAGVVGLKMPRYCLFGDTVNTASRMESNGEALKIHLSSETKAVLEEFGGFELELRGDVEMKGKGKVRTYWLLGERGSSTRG
SMILES,"activity change, negative = inhibition [%]",Potency
COC(=O)C12C[C@H](C)C3C(C)C(c4ccccc4C31)N2C(=O)C(F)(F)F (stereo not given in full),0.278,–
CC(C)=CCN1C(=O)[C@]2(O[C@H](COc3ccccc3)CC3=C2CCC3)c2ccccc21,5.89,–
COC1=C[C@H](C(=O)NCCNC(C)=O)[C@@]2(C)Cc3ccccc3[C@@H]2CC1=O,-5.11,–
COc1cccc([C@@H]2Oc3ccc(Br)cc3C[C@@H]2OC(=O)Nc2cc(OC)c(OC)c(OC)c2)c1,-10.2,–
COC(=O)C1=C(C)N(Cc2ccccc2)C(=NCc2ccc(OC)cc2)NC1c1cccc(F)c1 (stereo not given),-1.44,–
Cc1cc(C)c2c(c1)CO[C@H]([C@H](O)CO)[C@H]2C=Cc1ccccc1,3.52,–
C=CCN1C(=O)CC[C@@]23C1=NC(C(=O)OC)=C(C(=O)OC)[C@@H]2N(CC#CC)c1ccccc13,-10.8,–
COC(=O)N1C(C)=Cc2ccccc2C1CC(C)=CC(C)=O (stereo not given),–,inactive
COc1ccc2c(c1)O[C@@H](c1ccc3c(c1)OCO3)[C@H](O)C2=O,-6.19,–
C[C@H]1[C@@H](C(=O)N2CCCC2)CC(=NOCc2ccccc2)C(=NOCc2ccccc2)C[C@H]1c1ccccc1,3.37,–
CC1=C[C@@H](COCc2ccccc2)O[C@@]2(C1)C(=O)N(Cc1ccc(Br)cc1)c1ccccc12,-4.44,–
CCN1C(=NCCc2cccnc2)NC(CCc2ccccc2)C(C(=O)OC)=C1C (stereo not given),0.931,–
C=C(C(C)=O)C(O)c1ccco1 (stereo not given),0.41,–
CCOC(=O)OC[C@H]1O[C@H](C#Cc2ccc(C)cc2C)C=C[C@H]1OC(=O)OCC,-0.191,–
COC(=O)N[C@@H](c1ccccc1)[C@]1(C(C)=O)CCCC1=O,-0.337,–
CC(=O)N1C(=O)NC(C)=C(C#N)C1c1ccccc1 (stereo not given),5.84,–
COC[C@@H](O)[C@H]1OCc2cc(OC)ccc2[C@H]1C=Cc1ccccc1,-0.107,–
CCN1C(N(C)CCc2c[nH]c3ccccc23)=NC(c2cccc(C(F)(F)F)c2)C(C(=O)OC)=C1C (stereo not given),-0.0158,–
CC(=O)C1=C(C)N(Cc2ccccc2)C(=O)NC1CCc1ccccc1 (stereo not given),-2.34,–
CCN1C(=O)NC(c2ccc(Br)cc2)C(C(C)=O)=C1C (stereo not given),–,inactive

SMILES,"activity change, negative = inhibition [%]",Potency
C(#C[C@@H]1C=C[C@H]2OC(c3ccccc3)OC[C@H]2O1)c1ccccc1 (stereo not given in full),2.67,–
COc1ccc(O[C@H]2C=C[C@@H](c3ccccc3)O[C@H]2COC(=O)CCC(C)=NO[C@H](C)CN2CCCc3nc(C)c(C)cc32)cc1,0.0192,–
CC(CCC#N)[N+](=O)[O-] (stereo not given),–,5.31 µM (active)
C=C(C)C(=O)C=Cc1ccc(Br)cc1,-6,–
CCCCc1nc2c(c3c1C[C@H](C)OC3)CN(C(=O)C1CCCCC1)CC2,0.608,–
COc1cccc([C@@H]2Oc3ccc(OC)cc3C(=O)[C@@H]2OC(=O)N[C@H]2CCCc3ccccc32)c1,-0.744,–
C=C(C#Cc1ccc(OC)cc1)CCN1C=C(C(=O)OCC)C(c2ccccc2)NC1=O (stereo not given),-0.51,–
C=C(C(C)=O)C(O)c1cccc(OC)c1 (stereo not given),-4.73,–
CCOC(=O)CN1C(=O)NC(c2ccccc2)C(C(C)=O)=C1C (stereo not given),-3.3,–
COC(=O)[C@H](Cc1ccccc1)NC(=O)O[C@@H]1C(=O)c2cc(Br)ccc2O[C@H]1c1ccc2c(c1)OCO2,0.903,–
Cc1cc(O)cc(O)c1C(=O)OC1(C)C(=O)C=C2C=C(C=CC(=O)O)OC=C2C1=O (stereo not given),-1.34,–
COc1ccc2c(c1)[C@@]1(OCCC=C[C@@H]1C)C(=O)N2CC=C(C)CCC=C(C)C,-0.132,–
CC1=CC[C@@H](COc2ccccc2)O[C@@]2(C1)C(=O)N(Cc1ccccc1C(F)(F)F)c1ccccc12,6.47,–
C#CCN1C(=O)[C@]2(O[C@H](C)CC3=CCCC32)c2c(Br)cccc21 (stereo not given in full),13,–
COC(=O)N[C@H](CC(C)=O)c1cccs1,18.7,–
C=CC[C@@H]1C=C(C(=O)OC)N(C(=O)C(F)(F)F)[C@@H](c2ccccc2Br)[C@@H]1C,-3.42,–
COc1ccc(-c2nc3c(c4c2C[C@H](c2ccccc2)OC4)CN(C(=O)N[C@@H](C)c2ccccc2)CC3)c(C)c1,-12.1,–
CCC=CC[C@@]1(C(=O)OC)C=C[C@@H](C)[C@H](c2ccccc2Br)N1C(=O)C(F)(F)F,-3.78,–
COC(=O)C1=C(C)N(Cc2ccccc2)C(=NCc2cc(OC)c(OC)c(OC)c2)NC1c1cccc(F)c1 (stereo not given),-0.295,–
O=C1CCCC=C1C(CCc1ccccc1)OC(=O)c1ccc(Br)cc1 (stereo not given),-19.1,–
